This is an account of results in PubChem BioAssay (NCI).

Holding throughout (experiment): NCI-60 one-dose screen, 48 h (100 = growth as untreated, 0 = no growth, -100 = all killed)
The subject of experiment [1] is BT-549 breast. The note with it: 10 µM unless noted.
For experiment [2], the system named is MDA-MB-435 melanoma. The note with it: 10 µM unless noted.
Experiment [3] concerns SW-620 colon. The note with it: 10 µM unless noted.
The test system of experiment [4] is MCF7 breast. The note with it: 10 µM.
The test system of experiment [5] is HCT-116 colon. The note with it: 10 µM unless noted.
For experiment [6], the system named is HCC-2998 colon. The note with it: 10 µM unless noted.
Experiment [7] has as its system KM12 colon. The note with it: 10 µM unless noted.

About 83,000 compounds went through this panel and 20% of them were active in at least one assay; those are over-represented in the sample as a whole.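 For each line, cells grew in 96-well plates with the test compound present at a single concentration for 48 hours.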 Unmarked numbers belong to inactive results. Activity calls are given as the source filed them. How the source made its calls: active means growth percent below 10; inactive means the rest.

Regarding `CCOc1cc2c(cc1OCC)C(c1cc(C)c(O)c(C)c1)NCC2` (stereo unspecified), the growth in experiment [1] is 107%; in experiment [2], 97.5%; in experiment [3], 100%; in experiment [4], 89.1%; in experiment [5], 94.2%; in experiment [6], 103%. For the same molecule, the growth in experiment [7] was 103%.
On to `CC(=O)O[C@@H]1/C=C/C(=O)N[C@@H](C)CCC/C=C/[C@@H]2CCC[C@H]21`, for which the growth was 117% in experiment [1]; 106% in experiment [2]; 112% in experiment [3]; 98.8% in experiment [4]; 104% in experiment [5]; 98.5% in experiment [6]. The growth in experiment [7] is 108%.
In the case of `COc1ccc(/C=C/C(=O)c2ccc3cc(OC)c(OC)cc3c2)cc1OC`, the growth in experiment [1] is 33.9%; in experiment [2], 7.45% (active); in experiment [3] it was 11.1%; in experiment [4], 25.9%; in experiment [5], 16.9%; in experiment [6], 48.6%. In experiment [7], the growth was 21.5%.
For the molecule `O=C(c1nc2ccccc2[nH]1)C1C(c2cccc([N+](=O)[O-])c2)C2CC3CCCCC3N2[C@@]12C(=O)Nc1cc(Cl)ccc12` (stereo partly specified), the growth in experiment [1] was 52.9%; in experiment [2], 35.8%; in experiment [3], 37.9%; in experiment [4] it was 16.3%; in experiment [5], 13%; in experiment [6], 23.9%. Also, in experiment [7], the growth was 32.5%.
For `CCC1=C[C@]2(C3CC(=O)N(c4ccccc4)C3=O)CC(C(C)(C)C)C[C@@H]2[C@@H]2C(=O)N(c3ccccc3)C(=O)[C@H]12` (stereo partly specified), the growth in experiment [1] was 86.5%; in experiment [2] it was 85.9%; in experiment [3], 88.4%; in experiment [4], 80.7%; in experiment [5] it was 68.1%; in experiment [6] it was 103%. The growth in experiment [7] is 85.9%.
For the molecule `O=Cc1c(OCc2cnnn2CC(=O)Nc2ccc(Br)cc2)ccc2ccccc12`, the growth is 80.8% in experiment [1]; 102% in experiment [2]; 91.3% in experiment [3]; 84.1% in experiment [4]; 101% in experiment [5]; 94.3% in experiment [6]. The growth in experiment [7] is 88.7%.
Consider `Cc1ccc2[nH]c(=O)cc(-n3nncc3Cn3c4ccccc4c4ccccc43)c2c1`, for which the growth in experiment [1] was 96.6%; in experiment [2], 100%; in experiment [3] it was 97.9%; in experiment [4] it was 99.5%; in experiment [5] it was 97.8%; in experiment [6], 101%. Besides, in experiment [7], the growth was 103%.
As to `CCOC(=O)c1sc(-c2ccc(OS(=O)(=O)c3cccs3)c(C=O)c2)nc1C`, the growth was -7.24% (active) in experiment [1]; -15.1% (active) in experiment [2]; 8.51% (active) in experiment [3]; -21.7% (active) in experiment [4]; 2.95% (active) in experiment [5]; 46.4% in experiment [6]. In addition, the growth in experiment [7] is 0.602% (active).
Regarding `COc1ccc(Cn2c(Br)c3c(c2-c2cc(OC)c(OC)c(OC)c2)CCc2sc(NC(C)=O)nc2-3)cc1`, the growth in experiment [1] is 74.2%; in experiment [2], -57% (active); in experiment [3], 20.5%; in experiment [4], 16.3%; in experiment [5] it was 40.7%; in experiment [6], 70.2%. Further, the growth in experiment [7] was 30.4%.
With `Cn1nc(C(F)(F)F)c(-c2ccc(Cl)c(C(F)(F)F)c2)c1-c1ccc(OCc2ccc(Cl)cc2)cc1O`, the growth is 39.8% in experiment [1]; 24.7% in experiment [2]; 13.9% in experiment [3]; 4.01% (active) in experiment [4]; -0.403% (active) in experiment [5]; 13.5% in experiment [6]. Further, the growth in experiment [7] is 8.83% (active).
On to `CCn1c(Cc2ccccc2Nc2c(Cl)cccc2Cl)nnc1SCC(=O)NN1C(=O)/C(=C/c2cccc(OC)c2OC)SC1=S`, for which the growth in experiment [1] was 109%; in experiment [2], 103%; in experiment [3] it was 106%; in experiment [4], 99.1%; in experiment [5] it was 109%; in experiment [6] it was 115%. Further, the growth in experiment [7] was 102%.
With `CC/C=C\C[C@H](O)C/C=C1/C(=O)C=C[C@@H]1C/C=C\CCCC(=O)OCCS(=O)(=O)c1ccccc1`, the growth was 2.95% (active) in experiment [1]; 28.3% in experiment [2]; 33.2% in experiment [3]; 18.9% in experiment [4]; -23% (active) in experiment [5]; 53.4% in experiment [6]. Moreover, the growth in experiment [7] is 25.6%.
As for `Cc1sc2ncnc(Sc3nc4ccccc4[nH]3)c2c1C`, the growth in experiment [1] is 47.2%; in experiment [2], -92.9% (active); in experiment [3], -78.2% (active); in experiment [4], -70.2% (active); in experiment [5], -71.2% (active); in experiment [6] it was -91.4% (active). In addition, the growth in experiment [7] is -90.1% (active).
Consider `O=C(Nc1nc2c(s1)CCc1c-2c(Br)n(Cc2ccccc2)c1Br)c1ccccc1`, for which the growth in experiment [1] was 52.8%; in experiment [2], 56.1%; in experiment [3], 69.2%; in experiment [4] it was 51.5%; in experiment [5], 69.9%; in experiment [6], 99.1%. Besides, the growth in experiment [7] is 65.5%.
As to `Cc1sc2ncn(CC(=O)Nc3ccc(S(N)(=O)=O)cc3)c(=O)c2c1C`, the growth was 97.7% in experiment [1]; 105% in experiment [2]; 100% in experiment [3]; 101% in experiment [4]; 106% in experiment [5]; 113% in experiment [6]. The growth in experiment [7] was 102%.
For the molecule `COc1ccc(OC)c(/C=C/C(=O)c2c(C)nc3ccccc3c2/C=C/c2ccccc2)c1`, the growth in experiment [1] was 59%; in experiment [2], 46.4%; in experiment [3] it was 36.5%; in experiment [4], 19.8%; in experiment [5] it was 34.1%; in experiment [6] it was 93.6%. In experiment [7], the growth was 69.4%.
For `COc1cccc2c(=O)c3c(sc12)c(NCCCNCCO)nc1ccccc13`, the growth in experiment [1] was 84.8%; in experiment [2] it was 15%; in experiment [3], -73.9% (active); in experiment [4], -13.6% (active); in experiment [5] it was 31.5%; in experiment [6], 37.9%. In addition, the growth in experiment [7] was 31.3%.
`FC(F)(F)c1cccc(Nc2nc(-c3ccccc3)nc3ncccc23)c1`: the growth in experiment [1] was 60.8%; in experiment [2], -79.4% (active); in experiment [3], -53% (active); in experiment [4] it was 68.2%; in experiment [5] it was 28.5%; in experiment [6], -68.3% (active). Further, in experiment [7], the growth is 38.1%.
